Compound activity as filed in PubChem.
In the library only some 3% were active in any assay of this set; here they are far more common.
Glioma ERSR ind – inducers of ER stress response in human glioma cells; U87-MG GRP78 promoter luciferase reporter, 16 h; Potency, µM, for the others: at the top dose activation, actives largely listed as activators; actives 0.02% (n = 420,000); AID 602332; note: potency is the fitted concentration of half-maximal effect; series mostly up to about 76 µM; % of control where 0% means no effect; nearly all actives have a fitted effect of over 35% in size
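ERSR induction read as luciferase luminescence (Bright-Glo, 10 min at room temperature) in stably transfected human U87-MG glioma cells exposed to compounds for 16 h, using GRP78 as sensor.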
DRD3 antagonist – D3 dopamine receptor (human) antagonism; P35462; D3R cells, DiscoveRx beta-arrestin luminescence, antagonist mode; active compounds read low; max response, negative = inhibition, %; actives 2.5% (n = 360,000); AID 652054; in the data active = max response below about -50%; inconclusive = no clear call, values can overlap the other calls; note: % is set by controls: 0 for no effect and ±100 for the full control effect
Target sequence (P35462 whole entry, looked up): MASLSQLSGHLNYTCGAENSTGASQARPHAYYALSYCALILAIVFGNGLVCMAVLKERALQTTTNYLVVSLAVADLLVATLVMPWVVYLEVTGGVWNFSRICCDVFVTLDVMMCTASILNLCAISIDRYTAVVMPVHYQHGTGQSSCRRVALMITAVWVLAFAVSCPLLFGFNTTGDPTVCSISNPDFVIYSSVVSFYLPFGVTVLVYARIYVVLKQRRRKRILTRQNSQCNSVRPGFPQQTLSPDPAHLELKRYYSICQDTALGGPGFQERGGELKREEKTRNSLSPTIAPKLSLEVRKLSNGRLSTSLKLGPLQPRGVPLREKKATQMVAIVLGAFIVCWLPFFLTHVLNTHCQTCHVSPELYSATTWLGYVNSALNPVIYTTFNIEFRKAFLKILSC
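Cells plated overnight at 1500 cells/well, then exposed to library compounds with dopamine controls for 90 minutes at 37 degrees C. DiscoveRx reagent added for 30–60 minutes at room temperature; luminescence read, quantitative HTS format.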
D3 ag – D3 dopamine receptor (human) agonism | D3R DiscoveRx beta-arrestin cells, luminescence, 90 min | P35462 | max activation, % | actives 0.58% (n = 410,000); in the data active = max activation above about 30%; note: 0% is about no effect
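Agonist mode: compounds and dopamine controls were applied to plated cells for 90 min at 37 degrees C after an overnight attachment at 1500 cells/well. Luminescent read-out followed 30 - 60 minutes at room temperature with DiscoveRx detection reagent.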
Nrf2 activator – activators of Nrf2 (ARE) signaling; AREc32 ARE-luciferase reporter (MCF7-derived line), luminescence, 24 h; Potency, µM (doses to about 46.1 µM), inactives show at the highest dose activation, actives largely listed as activators; actives 0.31% (n = 410,000); note: potency is the fitted concentration of half-maximal effect; % of control where 0% means no effect; nearly all actives have a fitted effect of over 65% in size
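Each well held 1000 AREc32 cells, which were incubated with compound for 24 hr at 37 deg C after overnight attachment, and ARE reporter activity was quantified by firefly luciferase luminescence.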
* hit, by the source's call; ? = inconclusive; / = no result shown; [ ] = remark or other dose. Unless noted, calls come from the whole dose curve; as a rule, active = well fitted curve in the direction sought with a large enough effect; inconclusive = small, poorly fitted or top-dose-only effect, or another doubt; inactive = no such curve, though single readings can be large; an effect the other way counts as inactive or inconclusive.

SMILES | Glioma ERSR ind | DRD3 antagonist | D3 ag | Nrf2 activator
COc1cc(NC(=O)CCN2CCN(Cc3ccccc3)CC2)cc(OC)c1 | -5.2% | -54.4* | -2.1 | 0.1%
CCS(=O)(=O)c1ccc2oc(SCC(=O)NCCC3=CCCCC3)nc2c1 | -4.6% | -51.0* | 10.9 | 3.3%
C=CCOc1cc(Cl)ccc1C(=O)NCCN(CC)CC | -2.9% | / | -23.8 | /
CCN(CCC(=O)Nc1cc(OC)cc(OC)c1)Cc1ccccc1 | -4.0% | -66.8* | -6.9 | 2.5%
O=C(Nc1ccc(Oc2ccccc2)cc1)c1csc([C@@H]2O[C@H](CO)[C@H](O)[C@H](O)[C@H]2O)n1 | 0.5% | -92.4* | -19.6 | 0.5%[9.22 µM]
COc1ccc(NC(=O)CCN2CCC(C)CC2)cc1 | -3.0% | -75.6* | -6.3 | -0.4%
CCN1C(=O)[C@H]2[C@@H](c3ccc(C)cc3)N3C(=O)N(c4ccccc4)C(=O)[C@@]3(Cc3ccccc3)[C@H]2C1=O | -1.4% | 2.4 | -6.8 | -0.2%
CCOC(=O)c1cnn(CCOC(=O)C2CC2)c1NC(=O)C1CC1 | -2.8% | -99.3* | 8.1 | -0.7%
O=C(Nc1ccccc1)c1ccc(CN2CCC(Cc3ccccc3)CC2)cc1 | -8.4% | -51.2* | -12.7 | -0.7%
COc1cc(NC(=O)c2cc([N+](=O)[O-])ccc2NC(=O)CNCc2ccccn2)cc(OC)c1 | -2.8% | 19.1 | 33.6* | 0.5%
CCCC(c1nnnn1CCOC)N1CCN(Cc2ccccc2)CC1 (centres undefined) | -2.1% | ? | -20.7 | 0.5%
Cc1ccc(NC(=O)c2cc3c(=O)n(Cc4ccco4)ccc3nc2C)cc1C | -2.4% | / | 65.3* | 21.8%
CC(CN1CCCC1)OC(=O)c1ccc(Cl)cc1Cl (centres undefined) | -1.1% | -79.6* | -19.7 | 3.0%
Cc1cccc(/C=N\Nc2cn[nH]c(=O)c2Cl)c1 | 8.9% | -81.8* | -2.7 | ?
Cc1c(C(=O)N(C)Cc2cscn2)sc2ncnc(NC[C@H]3CCc4ccccc4O3)c12 | 1.0% | / | / | /
CC(=O)Nc1ccc(NC(=O)CCc2c(C)nc3c(c(C)nn3-c3ccccc3)c2C)cc1 | -4.4% | / | -8.3 | -0.9%
O=C(c1ccco1)N1CCN(C(c2ccc(F)cc2)c2nnnn2Cc2cccs2)CC1 (centres undefined) | -3.9% | ? | 1.6 | -0.6%
CCn1c(=O)c([N+](=O)[O-])c(NCc2ccco2)c2ccccc21 | -4.7% | 13.9 | -0.4 | 8.91µM*
Cn1c(=O)[nH]c(=O)c2c1nc(SCCN1CCCCC1)n2Cc1ccccc1 | 0.7% | -11.3 | -3.3 | -0.2%
CC(=O)Nc1ccc(NC(=O)CN2CCN(c3ccccn3)CC2)cc1 | -4.9% | 0.0 | 11.2 | -0.5%
CO/N=C(/C(=O)N[C@@H]1C(=O)N2C(C(=O)O)=C(CSC(=O)c3ccco3)CSC12)c1csc(N)n1 (some centres undefined) | -4.0% | / | / | /
CCCNC(=S)NC1CC2CCCC(C1)N2Cc1ccc(F)cc1 (centres undefined) | -3.0% | -100.7* | -19.0 | 0.0%
CCCCCCN1N=C(C)C(C(=O)c2ccc(Cl)cc2)C1=O (centres undefined) | -3.6% | -83.4* | 1.6 | -0.2%
COc1c(C(=O)Nc2ccc(Cc3ccncc3)cc2)ccc2ccccc12 | -2.4% | 10.6 | 34.2* | 0.2%
CN(CC(=O)N1CCOCC1)Cc1c(Cl)cccc1NC(=O)c1ccccc1 | -3.6% | / | -0.3 | /
SMILES | Glioma ERSR ind | DRD3 antagonist | D3 ag | Nrf2 activator
CC(C)(C)c1ccc(OCC(=O)NCCN2CCCC2)cc1 | -0.5% | -56.6* | 0.3 | 0.3%
O=C(CSc1c2c(nc3ccccc13)CCCC2)NCc1ccco1 | -2.7% | 2.2 | -1.2 | 15.5%
Cc1cccc2cc(COC(=O)c3ccccc3)c(=O)[nH]c12 | -4.1% | -51.4* | -10.2 | -1.0%
Nc1ccn(C2CO[C@H](CO)O2)c(=O)n1 (some centres undefined) | 4.4% | / | 2.6 | /
CC(C)Cc1nc2cc(NS(=O)(=O)N(C)C)cc(C(=O)N3CC4(C)CC3CC(C)(C)C4)c2n1C (centres undefined) | -2.8% | / | / | /
COc1ccc(NC(=O)c2cc(S(=O)(=O)N3CCCCC3)cn2C)cc1Cl | -3.4% | / | 49.3* | -0.5%
CC(=O)c1ccc(OCC(O)CN2CC(C)OC(C)C2)cc1 (centres undefined) | -7.4% | -55.0* | -2.2 | -0.7%
COc1cccc(CNc2nc3ccccc3n2CCN2CCCCC2)c1OC | -2.0% | -67.4* | -14.9 | 0.1%
CC(C)c1c(C(=O)N(C)C2CCN(C)CC2)cnn1-c1nccc(-c2ccco2)n1 | 1.1% | / | / | /
COc1cc(/C=C/C(=O)OCC(=O)NC(=O)NC23CC4CC(CC(C4)C2)C3)ccc1OCC#N | -1.1% | -53.1* | -6.8 | -1.0%
NCCCC(N)C(=O)O (centres undefined) | -2.8% | / | / | /
COc1ccccc1CNC(=O)Cn1ncc2c(C)n(Cc3ccccc3Cl)c(C)c2c1=O | -3.1% | / | -7.6 | 0.1%
CCc1ccc(N2CC(c3nc4ccccc4n3Cc3ccccc3C)CC2=O)cc1 (centres undefined) | 0.0% | / | 7.0 | 0.7%
Cc1noc2ncnc(N3CCCC(C(=O)NC(C)C)C3)c12 (centres undefined) | -3.8% | / | 2.7 | 0.5%
Cc1ccc(-n2[nH]c(C)c(/C=N/n3c(C)nc4ccccc4c3=O)c2=O)cc1 | -0.1% | 3.9 | -11.8 | 1.9%
O=C(N/N=C/c1cc([N+](=O)[O-])ccc1O)c1ccc2c(c1)OCCO2 | 4.6% | -63.6* | -13.7 | 2.5%
CN(C)c1ccc(NC(=O)CCN2CCN(c3ccccn3)CC2)cc1 | -2.8% | -4.4 | 95.2* | -0.3%
Cc1cc(C(c2ccc(C)o2)c2ccc(C)o2)c(O)c([N+](=O)[O-])c1 | -3.8% | -96.9* | -5.7 | 4.4%
CC(=O)Oc1ccc(-c2nc(-c3ccccc3)no2)cc1 | -4.0% | / | / | /
O/N=C/c1cn(-c2ccccc2)nc1-c1ccccc1 | 4.4% | 55.0 | 44.9* | 2.8%
COc1ccc(Cc2c(C)nn(-c3nc(C)c(C(=O)Nc4ccc(C)cc4C)s3)c2C)cc1 | 7.6% | / | -7.6 | 0.0%
COc1ccccc1N1CCN(CC(=O)N2CCCC2)CC1 | 0.0% | -14.1 | -8.7 | 3.5%
Fc1ccccc1NC(=S)N/N=C/c1ccccc1Br | 3.9% | -78.6* | -20.3 | 4.1%
CN1c2ccsc2/C(=N/Nc2ccccc2)CS1(=O)=O | 12.3% | -15.4 | -20.2 | 7.08µM*
CCc1ccccc1N1CSC2=C(C#N)C(c3cc(OC)c(OC)cc3OC)CC(=O)N2C1 (centres undefined) | -3.5% | -67.9* | -1.3 | -0.2%
SMILES | Glioma ERSR ind | DRD3 antagonist | D3 ag | Nrf2 activator
CCN1CCCC1CNS(=O)(=O)c1c(C)cc(C)cc1C (centres undefined) | ? | -99.6* | -18.7 | -0.3%
CCC[C@H](NC(=O)[C@H](Cc1ccc(O[S+](=O)([O-])O)cc1)NC(=O)OC(C)(C)C)C(=O)NCC(=O)N[C@@H](Cc1c[nH]c2ccccc12)C(=O)N[C@@H](CCC)C(=O)N[C@@H](CC(=O)OCCc1ccccc1)C(=O)O | -3.4% | / | / | /
Cc1cccc(C2=NN(c3ccccc3)[C@H](CO)[C@H]2c2ccccc2)c1 | 7.9% | 13.7 | 41.7* | 4.6%
CCCCCc1cc(=O)[nH]c(=S)[nH]1 | -12.9% | 19.0 | 3.6 | -0.7%
Cc1oc2c(c(C)cc3oc(=O)c(CC(=O)NCCc4ccc(Cl)cc4)c(C)c32)c1C | -1.6% | / | -7.8 | 0.6%
CC(C)[C@H](NC(=O)OC(C)(C)C)c1nnc(S(=O)(=O)Cc2c(F)cccc2Cl)o1 | -6.1% | ? | -19.7 | ?
CCCNS(=O)(=O)c1ccc(CCC(=O)Nc2cc(Cl)ccc2Oc2ccccc2)cc1 | -4.3% | 31.5 | 30.1* | 3.3%
